Experimental data: the supplement of paper PMC13380429
A number with no mark means an inactive call.

System: Vero E6 infected with SARS-CoV-2
Test: inhibition of SARS-CoV-2 cytopathic effect; higher = more antiviral protection, active = above 15
Conditions: 48 h

Row | SMILES | inhibition of SARS-CoV-2 cytopathic effect (1 nM) [%] | inhibition of SARS-CoV-2 cytopathic effect (8.33 nM) [%] | inhibition of SARS-CoV-2 cytopathic effect (100 nM) [%] | inhibition of SARS-CoV-2 cytopathic effect (833.33 nM) [%] | inhibition of SARS-CoV-2 cytopathic effect (10000 nM)
1 | CC(=O)Oc1ccc(C(c2ccc(OC(C)=O)cc2)c2ccccn2)cc1 [bisacodyl] | 0.11 | -1.99 | -2.25 | 1.04 | 2.49%
2 | OC(c1ccc(-c2ccc(CN3CCN(Cc4ccncc4)CC3)cc2)c(F)c1)(C(F)(F)F)C(F)(F)F | -1.89 | 0.74 | -2.07 | -1.4 | -1.46%
3 | CC(=N)NCc1cccc(CN)c1 | 0.8 | -0.79 | -0.18 | 1.65 | 0.53%
4 | N#Cc1nn(-c2c(Cl)cc(C(F)(F)F)cc2Cl)c(N)c1[S+]([O-])C(F)(F)F (stereo not given) [fipronil] | 0.34 | 3.14 | 1.21 | 3.8 | 3.66%
5 | CNC(=O)O[C@H]1COc2ccc(N3CCN(C4COC4)CC3)cc2[C@@H]1NC(=O)c1ccc(F)cc1 | 1.12 | -0.75 | -1.06 | 0.34 | 1.4%
6 | COc1ccc(Nc2ccn(-c3ccccc3)n2)cc1 | 2.12 | 1.12 | 3.85 | 3.51 | 4.1%
7 | C=C[C@H]1CN2CC[C@H]1C[C@H]2[C@H](O)c1ccnc2ccccc12 [cinchonidine] | -0.165 | 2.44 | 2.67 | 3.6 | 2.49%
8 | Cn1nc(-c2ccc(C(F)(F)F)cc2)nc2c(=O)n(C)c(=O)nc1-2 [walrycin-B] | -1.05 | -0.74 | 1.15 | 12.5 | -12.8%
9 | CC(=O)/N=c1/sc(S(N)(=O)=O)nn1C [methazolamide] | 2.05 | 1.62 | -1.26 | -0.76 | 1.82%
10 | Oc1ccc(CC2NCCc3cc(O)c(O)cc32)cc1 (stereo not given) [higenamine] | 1.31 | 2.53 | 1.77 | -0.52 | -2.56%
11 | CCc1nc2c(C)nc(C)cc2n1-c1ccc(CCNC(=O)NS(=O)(=O)c2ccc(C)cc2)cc1 [grapiprant] | -1.43 | -2.32 | -2.77 | -5.47 | -1.61%
12 | CCCCCCCCNC(C)C(O)c1ccc(SC(C)C)cc1 (stereo not given) [suloctidil] | 0.05 | -0.56 | -0.38 | 0.21 | -0.41%
13 | CCC(C)(C)c1ccc(CC(C)CN2C[C@@H](C)O[C@@H](C)C2)cc1 (stereo not given in full) [amorolfine] | 1.24 | 0.11 | 1.63 | 3.07 | 1.19%
14 | CN1C(=O)C(Cc2c[nH]c3ccccc23)NC1=S (stereo not given) [necrostatin-1] | 1.27 | -1.34 | 2.85 | 1.03 | 1.43%
15 | O=C(Nc1cccnc1)c1cc(-c2ccnc(F)c2)ccc1OCc1ccccc1 | 2.42 | -0.98 | 4.16 | 4.08 | 3.44%
16 | CCN1CCCC(OC(=O)C(c2ccccc2)c2ccccc2)C1 (stereo not given) [piperidolate] | -8.23 | -7.13 | -7.85 | -6.63 | -10.7%
17 | O=c1[nH]cnc2c1ncn2[C@H]1CC[C@@H](CO)O1 [didanosine] | 0.07 | -2.03 | 2.16 | 3.97 | -1.54%
18 | CN(C(=O)Cc1ccc(Cl)c(Cl)c1)[C@H](CN1CCCC1)c1ccccc1 | 4.62 | 6.47 | 6.09 | -0.24 | 34.8% (active)
19 | COc1cccc(Nc2ncnn3ccc(CN4CC[C@@H](N)[C@H](O)C4)c23)c1 | -0.26 | 0.1 | -6.81 | -16.4 | -22.6%
20 | CCOC(=O)CSCCC1NC(C(=O)O)CS1 (stereo not given) [letosteine] | -0.45 | -0.54 | 3.16 | 2.53 | 5.67%
21 | N#Cc1cc(-c2n[nH]c(-c3ccncc3)n2)ccn1 [topiroxostat] | 0.4 | 0.34 | 3.87 | -0.47 | 0.11%
